Data as given in ChEMBL document CHEMBL3988442, “University of Dundee, Small-Polar-MMV Screening Library” (2021).
Hit rate of the full screen: of about 48,000 compounds, about 13,000 (27%) showed an effect of 50% or more. This is one part of the list.

What follows are compounds tested on Wolbachia pipientis (assay: Anti-Wolbachia Cell-Based Screen). Details: 5 µM.
Format: functional
Design: scale not given: in the data most compounds retested in dose-response had high values

SMILES | Percent Effect
CC(=O)N1CCC2(CC1)c1ncc(-c3ccc(F)cc3)n1CCN2C | 95.01%
O=C(NS(=O)(=O)c1cnn(-c2ccccc2F)c1)c1ccoc1 | 8.506%
O=C1O[C@@H]2CN(CCc3ccccc3)C[C@@H]2N1CCCN1CCOCC1 | -3.811%
CNC(=O)COC(=O)c1cccc(-n2ccc(C(F)(F)F)n2)c1 | -11.26%
CC(C)Cc1cc(C(=O)N2CCC(N3CCCC3)CC2)cc(O)n1 | 3.394%
Cc1ccccc1C(C)(C)CNC(=O)CCSc1nnnn1C | -6.777%
CCCc1noc(CN2CCN(CCC(C)C)CC2)n1 | 7.482%
Cc1cc(C)c2cc(CNC(C)C)c3nn(C)c(=O)n3c2c1 | 117%
Cc1nnc(NC(=O)NCc2ccc(N3CCOCC3)nc2)s1 | 89.19%
COCCOc1ccccc1C(=O)NCCN(C)C(C)C | 86.22%
CCC(CO)N(Cc1cccc(-n2cccn2)c1)Cc1ccccn1 (configuration not stated) | -1.98%
CN(C)CC(=O)N1CCCC2(CCC(=O)N(CCc3c[nH]cn3)C2)C1 (configuration not stated) | 10.28%
O=C(CO)N1CCCC(c2cc(C(F)(F)F)[nH]n2)C1 (configuration not stated) | 144.8%
Cc1cccnc1CN(C)CC1(O)CCCN(CC2CCCCC2)C1=O (configuration not stated) | 93.19%
COc1ccc(C(=O)N2CCO[C@H]3[C@@H](OCC4CC4)CC[C@@H]32)cc1F | -14.51%
Cn1c(=O)n(C)c2cc(NS(=O)(=O)Cc3ccccc3)ccc21 | 78.16%
COc1ccccc1C(=O)N1CC(=O)N(Cc2ccco2)CC(O)C1 (configuration not stated) | 85.9%
CCN(C)c1ncnc2c1CCN(C(=O)c1ccno1)CC2 | -25.29%
Cc1cccc(NCC(=O)NC2(C#N)CCCC2)c1C(=O)N1CCCC1 | -22.31%
COc1ccc(CC(C)(O)CNC(=O)NCc2cccs2)cc1 (configuration not stated) | -12.02%
O=C(CSc1ccncc1)N1C[C@H]2CC[C@@H]1CN(Cc1cccnc1)C2 | 5.846%
COc1cccc(CN2CC(O)CN(C(=O)C3CCC3)CC2=O)c1OC (configuration not stated) | 107.9%
CC(C)c1nc(C2CCCN(Cc3nnc(C4CC4)o3)C2)no1 (configuration not stated) | -2.987%
Cn1cc(C(=O)N2CCO[C@@H]3CN(C4CCC4)C[C@@H]3C2)cn1 | 99.44%
CN(C)CCNc1cc(-c2ncccc2O)c2cc[nH]c2n1 | 15.75%

SMILES | Percent Effect
c1n[nH]cc1CCCN1CCC(OC2CCCCC2)CC1 | 7.391%
Cc1noc(C)c1C(=O)NCc1ccnc(OCC(F)(F)F)c1 | -2.057%
Cc1ccc(N2C[C@H]3OCC[C@H]3[C@H](C(=O)NC3CCCC3)C2)nn1 | 11.3%
COC(=O)c1ccc(S(=O)(=O)NCc2cccnc2N(C)C)cc1 | -18.83%
CC(=O)NCCNC(=O)NCc1ccc(Br)cc1Cl | -4.256%
O=C1CN(C(=O)c2cccc(C(F)(F)F)c2)CC(O)CN1CC1CC1 (configuration not stated) | 100.3%
Cc1ccc(C)c(S(=O)(=O)N2CCN(C)C3(CCC(=O)N(C)CC3)C2)c1 (configuration not stated) | -7.559%
CCOc1cc(C(=O)O)cc(-c2ccccc2)c1OC | -26.33%
Cc1cc(C)c2cc(CNCC3CCCO3)c3nn(C)c(=O)n3c2c1 (configuration not stated) | -6.505%
CN(C)Cc1cnc2n1CCN(C(=O)Cc1cccc(F)c1)CC2.O=C(O)C(F)(F)F | -14.88%
Cc1nc([C@H]2C[C@H]3CN(C(=O)c4ccoc4C)CC[C@@H]3O2)no1 | -4.157%
Cc1ccc(CNC(=O)c2nc3c(o2)CN(C(=O)c2cccnc2)C3)o1.O=C(O)C(F)(F)F | -4.272%
CCC[C@H]1CN(C2CCOCC2)C[C@@H]1NC(=O)CCCn1ccnc1 | -3.438%
O=C(NCc1nncn1C1CC1)Nc1ccc(OC2CCC2)c(F)c1 | 8.636%
CC(C)N1CCC2(C=C(C(=O)N(C)C)c3ccccc32)CC1.O=C(O)C(F)(F)F | -1.303%
CCCS(=O)(=O)N1CCC2(CC1)CN(c1ccccn1)CCO2.O=C(O)C(F)(F)F | 3.761%
CC(C)N1CCC(C(=O)N2CCC(c3ccc(F)cc3)C2)CC1 (configuration not stated) | 11.91%
Cc1ccnn1C(C)C(=O)Nc1cc(-c2ccncc2)[nH]n1 (configuration not stated) | 16.43%
Cc1noc(C)c1CN(C)C(=O)c1ccc(NC2CC2)nc1 | -0.4037%
COc1ccc(CC(C)(O)CNC(=O)Cc2ccc(F)cc2)cc1 (configuration not stated) | 8.313%
CC(=O)CCC(=O)N1CCC2(CC1)N=C(CCC(C)C)NC2=O | -5.676%
O=C(Cc1cccnc1)N1CCCC(c2cc(C(F)(F)F)[nH]n2)C1 (configuration not stated) | -6.416%
Cc1cc(C)c2nc(CN3CCOC(CCO)C3)cc(O)c2c1 (configuration not stated) | -3.808%
CC(=O)Nc1ccc(C(=O)Nc2cnc3n2CCCC3)cc1C | 7.352%
CCOC[C@@]12CCC[C@@H]1CN(C(=O)COc1ccccc1OC)C2 | 101.3%

SMILES | Percent Effect
CC(=O)Nc1nc(C(=O)NCCOc2cccc(F)c2)cs1 | 5.348%
CC(=O)NC(Cc1c[nH]c2cc(F)ccc12)C(=O)Nc1nncs1 (configuration not stated) | -20.07%
Cc1n[nH]c(CN2CCN(c3ncnc4scc(C)c34)CC2)c1Cl | -1.697%
N#CCc1ccc(OCC(=O)NS(=O)(=O)c2ccc(Br)s2)cc1 | -7.056%
N#Cc1cc(S(N)(=O)=O)ccc1NC1CCc2c(F)cccc21 (configuration not stated) | -10.31%
CN1CCC(Cc2cc(Nc3ccccn3)ncn2)CC1 | 68.08%
CC(C)(C)n1c(NC(=O)CNC(=O)NC2CC2)nc2ccccc21 | -6.693%
O=C1COC2(CCN(Cc3ccncc3)CC2)CN1CC1CC1 | -5.616%
Cc1nc(-c2ccc(S(=O)(=O)N3CCSC3)cc2)co1 | -2.878%
OC(COCc1ccco1)CSc1nnc2ccccn12 (configuration not stated) | -3.086%
CCOCCCNC(=O)CN(c1cc(C)cc(C)c1)S(C)(=O)=O | 107.2%
O=C1CCCc2nccc(-c3ccccc3)c21 | -3.137%
CN1CCN(Cc2c(Cl)ccc(O)c2Cl)CC1C(=O)O (configuration not stated) | 96.73%
Cc1nc(CCCNC(=O)C2CC(=O)N(C(C)(C)C)C2)sc1C (configuration not stated) | -4.767%
O[C@@H]1C[C@@H](c2nc(-c3cccnc3)no2)N(C2CCOCC2)C1 | 9.041%
O=C(CNC(=O)c1ccccc1Cl)Nc1nccs1 | 1.164%
CCCC(=O)NC(C(=O)OC)c1cc(F)ccc1F (configuration not stated) | 95.91%
O=C(O)C(=O)O.c1cnc(-c2noc(C3CN(Cc4ccc5c(c4)CCO5)C3)n2)cn1 | 6.909%
CC(C)CC(=O)N1CC[C@@H]2CN(CC(=O)N(C)C)S(=O)(=O)[C@@H]2CC1 | -34.28%
CCCNC(=O)C1CCCN(c2ccc3nncn3n2)C1 (configuration not stated) | 106.8%
O=C(c1ccccn1)N1CCCN(Cc2nnc(C3CC3)o2)CC1 | -3.394%
O=c1cc(-c2cccnc2)nc(-c2ccc(CN3CC[C@@H](O)C3)cc2)[nH]1 | 3.03%
CCc1nc(C2CCCN(C(=O)c3ccc(Cl)cc3)C2)no1 (configuration not stated) | 149.4%
CNS(=O)(=O)CC(=O)N(Cc1c(F)cccc1F)C1CCCC1 | -5.167%
CN1C[C@@H](C(=O)NC2CC2)[C@@]2(COc3ccc(F)cc3C2=O)C1 | 74.8%

SMILES | Percent Effect
N[C@H]1CN(C(=O)Cc2cc(F)cc(Cl)c2)C[C@@H]1C1CC1 | -8.09%
COc1cccc(COCC(=O)N2CCN(CC(C)(C)O)CC2)c1 | -0.1486%
CCNC(=O)N1C[C@@H]2OCC(=O)N(CC3CC3)[C@@H]2C1 | -6.422%
Cc1cnn(CC2CCCCN2c2nn3cc(C)nc3s2)c1 (configuration not stated) | 94.21%
Cc1ccc(C2(C(=O)N3CCC(n4cc(C(C)O)nn4)CC3)CC2)cc1 (configuration not stated) | -9.43%
Cc1noc(C)c1CN1C[C@@H](NS(=O)(=O)N(C)C)[C@H](C(C)C)C1 | -5.186%
CCc1nnc2n1CCN(C(=O)c1cnc3c(cnn3C(C)C)c1)C2 | -2.522%
O=C(Nc1ccc(OC(F)F)cc1)N1CCC(c2nnc[nH]2)CC1 | -4.065%
Cc1cnn(C2CCCN(C(=O)Cc3ccc(-n4cccn4)cc3)C2)c1 (configuration not stated) | -1.818%
CCc1nc(CN2CCCN(C(=O)C3CCC3)CC2)cs1 | 7.838%
Cc1nc(C)c(C(=O)NCc2nc3cccc(C)c3n2C)o1 | 31.6%
C1CN(CC2CCOCC2)Cc2c(COCC3CC3)nnn2C1.O=C(O)C(F)(F)F | 2.92%
CN1CCCCC12CCN(c1nncs1)C2 (configuration not stated) | -10.05%
CC(C)N1CCOC[C@H]1c1nc(-c2ccncc2)c[nH]1 | 8.176%
Cc1ccc(CC(NC(=O)CN(C)C2CC2)c2ccccn2)cc1 (configuration not stated) | -26.42%
CCn1cc(S(=O)(=O)N2CCN(S(=O)(=O)c3ccc(Br)s3)CC2)c(C)n1 | 110.7%
CCCN1CCc2c(C(=O)N(C)Cc3ccccn3)nn(C)c2C1.O=C(O)C(F)(F)F.O=C(O)C(F)(F)F.O=C(O)C(F)(F)F | 5.255%
CN(CC(=O)N1CCCC1)C(=O)c1ccccc1F | 15.74%
COc1ccc(CCC(=O)NCCC2CCCO2)cc1Br (configuration not stated) | 4.709%
Cn1cccc1CCC(=O)N1CCC2(CC1)c1ccccc1CC2O (configuration not stated) | 8.573%
COCC(=O)N1CCC(C(=O)N(C)C(C)c2ccon2)CC1 (configuration not stated) | 2.013%
CS(=O)(=O)N1CCc2sc(C(=O)NCc3ccccc3)cc21 | 99.89%
